# Source: PubChem BioAssay AID372 (MTDP, 2006)
# Out of some 100,000 compounds screened, about 770 (0.77%) were called active. Only a selection was taken, and actives are over-represented in it overall. A number with no mark means an inactive call. Rule as the data show it: active = inhibition above about 50%; inactive = the rest.
# Molecular target: Gag-Pol polyprotein (Human immunodeficiency virus type 1 group M subtype B (isolate HXB2)) (UniProt P04585)
# Test: RNase H inhibition, HIV 1 Gag Pol polyprotein, FRET biochemical assay, screening (AID 372)
# Details: HIV-1 RT RNase H, FRET RNA/DNA substrate fluorescence; at 10 µM; active compounds read high
row,Structure (SMILES),inhibition
1,O=C(COc1ccccc1)Nc1cc(C(F)(F)F)cc(C(F)(F)F)c1,0%
2,Cc1cccc(N2C(=O)/C(=C/c3cccn3-c3ccccc3)C(=O)NC2=S)c1C,30%
3,COc1cc(C(=O)Nc2ccc(NC(=O)c3ccccc3)cc2)cc(OC)c1OC,10%
4,Cc1cc(N2Cc3ccccc3C2)ccc1/C=C1\C(=O)NC(=O)N(Cc2ccco2)C1=O,42%
5,O=C1/C(=C/c2cccc(O)c2)SC(=S)N1c1ccc(O)cc1,26%
6,CCOC(=O)c1cccc(Nc2ncnc3ccc(C)cc23)c1,0%
7,CN(c1ccc(C(=O)N2CCN(c3ccccc3)CC2)cc1)S(=O)(=O)c1ccccc1,6%
8,Cc1ccc(S(=O)(=O)N/N=C/c2ccc(C(=O)O)cc2)cc1,0%
9,Cc1cc(Cl)ccc1OC(=O)c1ccc(Br)cc1,34%
10,CCCCNCCCCCCOc1ccc(Cl)cc1Cl,10%
11,COc1cc([N+](=O)[O-])cc(/C=C2\C(=O)NC(=O)N(c3ccc(Cl)cc3)C2=O)c1O,7%
12,CCSCCOC(=O)C1=C(C)NC2=C(C(=O)CC(c3cccs3)C2)C1c1ccc(C)s1 (configuration not stated),11%
13,Cc1ccc(N=C(NO)C(=Nc2ccc(C)c(C)c2)NO)cc1C,23%
14,COc1ccc(CNC(=O)C(=O)Nc2ccc(OC)cc2)cc1,0%
15,CC(=O)C1=C(C)NC(SCC(=O)c2ccc(C)cc2)=C(C#N)C1c1ccc(Br)cc1 (configuration not stated),18%
16,O=C(O)c1ccc(-c2ccc(/C=C3\SC(=S)N(c4ccc([N+](=O)[O-])cc4)C3=O)o2)cc1,49%
17,O=C(COc1ccccc1Cl)Nc1cccc(NC(=O)c2ccccc2)c1,6%
18,O=C(Nc1ccc2oc(-c3ccc(I)cc3)nc2c1)c1ccc2c(c1)OCCO2,15%
19,COc1ccc(OC)c(C2NC(=S)NC(C)=C2C(=O)Nc2ccc(C)c(Cl)c2)c1 (configuration not stated),15%
20,CS(=O)(=O)N(CC(=O)NCCSc1ccc(Cl)cc1)c1ccc(Br)cc1,8%
21,C=CCc1cccc2cc(C(=O)NNC(=O)c3ccc(OC)cc3)c(=O)oc12,1%
22,CCC(OC(=O)CN1C(=O)C(=O)c2ccccc21)C(=O)Nc1ccc(S(N)(=O)=O)cc1 (configuration not stated),12%
23,COc1ccc(C(=O)CSc2nc3sc(C)c(C)c3c(=O)[nH]2)cc1C,44%
24,Cc1ccc(N2C(=O)/C(=C/c3ccc(O)cc3)C(=O)NC2=S)cc1,6%
25,Cc1ccc2nc(-c3ccc(NC(=S)NC(=O)c4cccc(F)c4)cc3)sc2c1,56% (active)

row,Structure (SMILES),inhibition
1,Cc1cccc(CSCc2nnc(NC(=O)Nc3ccc(Cl)cc3)s2)c1,31%
2,COc1ccc2oc(=O)c(-c3csc(Nc4ccccc4)n3)cc2c1,17%
3,O=C(O)c1cccc([N+](=O)[O-])c1C(=O)Nc1cccc(Cl)c1,7%
4,CC(c1ccccc1)C1CC(=O)N(c2ccccc2)C1=O (configuration not stated),0%
5,COc1ccc(C(=O)NC(=S)Nc2cc(-c3nc4ccccc4[nH]3)ccc2C)cc1[N+](=O)[O-],18%
6,O=[N+]([O-])c1cc(Cl)c(-c2ccco2)c(Cl)c1,57% (active)
7,O=[N+]([O-])c1ccccc1S(=O)(=O)Nc1ccc(S(=O)(=O)N2CCCCC2)cc1,0%
8,Cn1c(SC/C=C/c2ccccc2)nc2sc3c(c2c1=O)CCC3,2%
9,O=C1NC(=Nc2ccc(F)cc2)S/C1=C/c1ccc(-c2ccc([N+](=O)[O-])cc2)o1,51% (active)
10,CCOc1ccc(C(=O)Nc2cccc(NC(=O)c3ccccc3Cl)c2)cc1,8%
11,CCOc1ccc(C(=O)Nc2ccc(Br)cn2)cc1Cl,4%
12,COc1ccc(OC)c(/C=C2/SC(=O)N(CNc3ccc(Br)cc3C)C2=O)c1,5%
13,O=[N+]([O-])c1ccccc1S(=O)(=O)Nc1ccc(S(=O)(=O)N2CCOCC2)cc1,51% (active)
14,COc1ccc(S(=O)(=O)Oc2cccc(/C=C3\SC(=S)NC3=O)c2)cc1,20%
15,O=C1C2C3C=CC(C3)C2C(=O)N1c1cccc2cccnc12 (configuration not stated),5%
16,CC(C)(C)C1=CC(Cl)=C(C(C)(C)C)C(=O)C1=O,5%
17,O=C1NC(=O)N(Cc2ccco2)C(=O)/C1=C\c1ccc(-c2ccc([N+](=O)[O-])cc2)o1,17%
18,O=C1C(Cl)=CC(=NS(=O)(=O)c2ccccc2)C=C1Br,26%
19,CCOC(=O)C1=C(C)N=c2s/c(=C\c3ccc(-c4cc(Cl)ccc4C)o3)c(=O)n2C1c1ccc(OC)cc1 (configuration not stated),15%
20,Cc1cccc(N2C(=O)NC(=O)/C(=C\c3cccn3-c3ccc(Br)cc3)C2=O)c1,27%
21,COc1cc(C(=O)NCc2ccc(C(=O)O)cc2)cc(OC)c1OC,7%
22,COc1ccc(-c2c(C#N)c(N)nc(SCC(=O)OCc3ccccc3)c2C#N)cc1,15%
23,CCCOc1ccc(C(=O)NCc2ccccc2)cc1,6%
24,O=C(Nc1ccc(NC(=O)c2cccc3ccccc23)cc1)c1ccccc1,6%
25,O=C(COc1ccc2ccccc2c1)N/N=C\c1cc(O)c(O)c(Br)c1,73% (active)

row,Structure (SMILES),inhibition
1,COc1cc(NC(=S)NC(=O)c2ccc(C)c(C)c2)ccc1NC(=O)c1cc2ccccc2o1,15%
2,COc1ccc(N(CC(=O)Nc2cccc(OC)c2)S(=O)(=O)c2ccc(C)cc2)cc1,16%
3,CC1=NN(c2ccc(S(N)(=O)=O)cc2)C(=O)/C1=C\c1ccc(-c2cccc(Cl)c2C)o1,67% (active)
4,COc1ccccc1N1CCN(C(=O)c2ccc(CN(c3cc(Cl)ccc3C)S(=O)(=O)c3ccccc3)cc2)CC1,1%
5,O=C1NC(=O)N(c2ccccc2F)C(=O)/C1=C/c1ccc(I)o1,0%
6,Cc1ccc(C(=O)Nc2ccc3nn(-c4ccc(F)cc4)nc3c2)cc1[N+](=O)[O-],40%
7,COc1cccc(/C=C2/SC(=O)N(CNc3ccc(Br)cc3C)C2=O)c1,58% (active)
8,COc1ccccc1NC(=O)Cc1ccc(F)cc1F,0%
9,O=C(O)c1ccc(C(=O)Nc2ccccc2Br)c(C(=O)O)c1,54% (active)
10,N#C/C(=C/c1ccc(-c2ccccc2[N+](=O)[O-])o1)C(=O)NCc1ccccc1,27%
11,CCOc1ccc(C(=O)Nc2cccc(S(N)(=O)=O)c2)cc1Br,4%
12,COc1cc(C(=O)NN2C(=O)/C(=C/c3ccc(OC)c(OC)c3)SC2=S)ccc1O,61% (active)
13,Cc1ccc(Sc2ccc(/C=C3/SC(=S)N(C)C3=O)o2)cc1,45%
14,COc1cccc(/C=C2/SC(=O)N(CNc3ccc(I)cc3)C2=O)c1,51% (active)
15,N=C1S/C(=C\c2ccc(-c3ccc(F)cc3)o2)C(=O)N1c1ccc2c(c1)OCO2,52% (active)
16,O=C(Nc1ccc2oc(-c3cccc(I)c3)nc2c1)c1ccc2c(c1)OCCO2,56% (active)
17,Cc1ccccc1N1C(=O)NC(=O)/C(=C\c2cccn2-c2ccc(Cl)cc2)C1=O,42%
18,Clc1ccc(-c2nnc3ccc(N4CCOCC4)nn23)cc1,9%
19,CCC(C(=O)N1c2ccccc2C(C)=CC1(C)C)c1ccccc1 (configuration not stated),50% (active)
20,CC1CCN(Cc2c(O)ccc3c(=O)c(-c4ccc(Cl)cc4)coc23)CC1,0%
21,COc1cc(/C=N/N2C(=O)c3cccc4cccc(c34)C2=O)cc(I)c1O,13%
22,CS(=O)(=O)N(CC(=O)N1CCCC1)c1cccc(Cl)c1,6%
23,COc1cc(OC)cc(C(=O)Nc2ccc3oc(-c4ccc(Br)cc4)nc3c2)c1,27%
24,NC(N)=N/N=C/c1ccccc1OS(=O)(=O)c1ccccc1,0%
25,CC(=O)N(C1=C(N(C)C)C(=O)c2ccccc2C1=O)c1ccc(Br)cc1,1%

row,Structure (SMILES),inhibition
1,CCc1ncc(C(O)c2ccccc2OC)n1C (configuration not stated),5%
2,O=C(Nc1ccc2nn(-c3ccccc3)nc2c1)c1ccc([N+](=O)[O-])cc1,12%
3,O=C(Nc1ccc(-c2cnc(-c3ccc(NC(=O)c4ccccc4)cc3)nc2)cc1)c1ccccc1,0%
4,CCOC(=O)C(N)CSC1CC(=O)N(c2ccc(Cl)c(Cl)c2)C1=O (configuration not stated),7%
5,COc1cc(/C=C2\SC(=S)NC2=O)cc(Br)c1OC(C)=O,4%
6,COC(=O)C1=C(C)N(c2ccccc2)C(=O)/C1=C\c1ccc(C(=O)OC)cc1,15%
7,O=C1N=c2ccc(Br)cc2=C1c1sc(=S)n(-c2ccc(Br)cc2)c1O,15%
8,O=C1C(Cl)=C(Nc2cccc(Cl)c2)C(=O)N1c1cc(Cl)ccc1Cl,0%
9,O=C1/C(=C/c2cccs2)SC(=S)N1CCCC(=O)N(Cc1ccccc1)c1ccccc1,50% (active)
10,O=C(c1c(F)cccc1F)N1CCN(c2cc(N3CCCC3)c(F)cc2[N+](=O)[O-])CC1,11%
11,COc1ccccc1-c1c(C(F)(F)F)oc2c(CN(C)C)c(O)ccc2c1=O,24%
12,O=C(N/N=C/c1ccc(/C=N/NC(=O)c2cccc([N+](=O)[O-])c2)cc1)c1cccc([N+](=O)[O-])c1,12%
13,COc1cc(/C=c2\sc3nc4c(C)c(C)ccc4n3c2=O)cc(OC)c1O,58% (active)
14,S=c1[nH]c2ccccc2n1CCOc1ccc(Cl)cc1,39%
15,Cc1c(OCC(N)=O)ccc2c1oc(=O)c1ccccc12,47%
16,O=C(O)c1cc(NS(=O)(=O)c2ccc(NCCCN3CCOCC3)c([N+](=O)[O-])c2)cc(C(=O)O)c1,4%
17,Nc1c(Cl)cc2c(c1Oc1ccccc1)C(=O)c1ccccc1C2=O,8%
18,COc1ccccc1NC(=O)C(=O)NCc1ccc(C)cc1,57% (active)
19,CCOC(=O)C1=C(O)/C(=C/c2ccc(Br)cc2)SC1=Nc1ccccc1,5%
20,CCOc1ccc(NC(=S)NC(=O)/C=C/c2ccc(C)cc2)c([N+](=O)[O-])c1,21%
21,O=C(COc1ccc(Cl)cc1Cl)n1cc([N+](=O)[O-])cn1,6%
22,Cc1ccc(N2C(=O)NC(=O)/C(=C\c3cccc(C(F)(F)F)c3)C2=O)cc1C,5%
